Each structure is given as a SMILES string. This is part of a sample that, as a whole, favours compounds with a hit. Of some 83,000 tested, about 20% had one in any assay.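 Growth was measured after 48 h exposure to one concentration of compound in 96-well plates. Values under 10 count as active.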 Values without a mark were called inactive. Activity calls are given as the source filed them.

What all share (experiment): NCI-60 one-dose screen, 48 h (100 = growth as untreated, 0 = no growth, -100 = all killed)
One assay concerns HCT-15 colon. To be noted: 10 µM unless noted.
The next assay deals with HT29 colon. To be noted: 10 µM unless noted.
The next assay has as its system SNB-75 CNS. To be noted: 10 µM unless noted.
Another assay deals with SNB-19 CNS. To be noted: 10 µM unless noted.
In the next assay the test system is U251 CNS. To be noted: 10 µM unless noted.
In another assay the test system is PC-3 prostate. To be noted: 10 µM unless noted.
The subject of a further assay is SK-MEL-5 melanoma. The settings on record: 10 µM unless noted.
The next assay concerns UACC-62 melanoma. The settings on record: 10 µM unless noted.
In another assay the test system is LOX IMVI melanoma. To be noted: 10 µM unless noted.
The next assay deals with SK-MEL-28 melanoma. To be noted: 10 µM unless noted.
A further assay concerns SK-MEL-2 melanoma. To be noted: 10 µM unless noted.
Another assay concerns EKVX NSCLC. The settings on record: 10 µM unless noted.
The subject of the next assay is SN12C renal. The settings on record: 10 µM unless noted.
The subject of the next assay is UO-31 renal. To be noted: 10 µM unless noted.
In another assay the test system is TK-10 renal. The settings on record: 10 µM unless noted.
A further assay concerns ACHN renal. The settings on record: 10 µM unless noted.
The next assay concerns A498 renal. To be noted: 10 µM.
The test system of the next assay is CCRF-CEM leukemia. To be noted: 10 µM unless noted.
For the next assay, the system named is CAKI-1 renal. To be noted: 10 µM unless noted.
The subject of the next assay is HL-60(TB) leukemia. To be noted: 10 µM unless noted.

For the compound `O=P(N1CC1)(N1CC1)N1CCc2ccccc21`, the growth in the assay with HCT-15 colon was 115%; with HT29 colon it was 104%; in the assay with SNB-75 CNS it was 91.1%; with SNB-19 CNS, 102%; with U251 CNS, 95.5%; with PC-3 prostate, 88.6%. Besides, the growth is 109% in the assay with SK-MEL-5 melanoma; 92.8% in the assay on UACC-62 melanoma; 93.3% with LOX IMVI melanoma; 115% in the assay on SK-MEL-28 melanoma; 121% with SK-MEL-2 melanoma; 119% with EKVX NSCLC. Moreover, the growth was 92.4% in the assay on SN12C renal; 92.2% in the assay with UO-31 renal; 110% in the assay with TK-10 renal; 108% in the assay with ACHN renal; 106% in the assay with A498 renal; 104% in the assay on CCRF-CEM leukemia.
In the case of `COC(=O)[C@@H](C)C[C@H](Cc1ccccc1)NC(=O)c1csc([C@@H](C[C@H](C(C)C)N(C)C(=O)C2(NC(=O)[C@H]3CCCCN3C)CC2)OC(C)=O)n1`, the growth with HCT-15 colon was 20.5%; in the assay with HT29 colon it was 9.71% (active); in the assay on SNB-75 CNS, 26.5%; in the assay with SNB-19 CNS, 68.2%; in the assay with U251 CNS, 4.91% (active); in the assay with PC-3 prostate, 12.3%. Besides, the growth is -40.2% (active) in the assay with SK-MEL-5 melanoma; 41.1% in the assay on UACC-62 melanoma; 3.04% (active) with LOX IMVI melanoma; 58.7% with SK-MEL-28 melanoma; 34.1% in the assay with SK-MEL-2 melanoma; 29.1% in the assay with EKVX NSCLC. Further, the growth with SN12C renal is 31.3%; with UO-31 renal, 48%; in the assay on ACHN renal it was 32.4%; in the assay on CAKI-1 renal, 59.8%; in the assay with A498 renal, -5.45% (active); in the assay with HL-60(TB) leukemia, -46.1% (active).
As for `Oc1ccc2c3c1OC1[C@@H](O)CC[C@@]4(O)[C@@H](C2)N(CC2CCC2)CC[C@]314` (stereo not given in full), the growth was 99.2% in the assay on HCT-15 colon; 98% with HT29 colon; 97.9% in the assay with SNB-75 CNS; 109% in the assay with SNB-19 CNS; 96.8% in the assay on U251 CNS; 94.1% in the assay on PC-3 prostate. Further, the growth in the assay with SK-MEL-5 melanoma was 92.5%; in the assay with UACC-62 melanoma, 108%; with LOX IMVI melanoma it was 97.3%; with SK-MEL-28 melanoma, 106%; in the assay on SK-MEL-2 melanoma, 118%; in the assay with EKVX NSCLC, 99.7%. In addition, the growth in the assay with SN12C renal is 103%; in the assay on UO-31 renal, 83.2%; in the assay with TK-10 renal, 106%; in the assay on CAKI-1 renal, 94%; in the assay on A498 renal, 94.7%; with HL-60(TB) leukemia, 102%. For the same compound, the growth in the assay on CCRF-CEM leukemia was 97.5%.
For the compound `CC[C@H](NC(=O)[C@H]1CCCCN1C)C(=O)N(C)[C@H](C[C@@H](OC(C)=O)c1nc(C(=O)N[C@@H](Cc2ccccc2)C[C@H](C)C(=O)O)cs1)C(C)C`, the growth with HCT-15 colon is 6.42% (active); with HT29 colon it was 2.74% (active); with SNB-75 CNS, 24.9%; in the assay with SNB-19 CNS, 17.6%; in the assay with U251 CNS, 14.9%; with PC-3 prostate, 22.9%. The growth in the assay on SK-MEL-5 melanoma is -40.3% (active); in the assay on UACC-62 melanoma it was 27.1%; in the assay with LOX IMVI melanoma it was 13.2%; with SK-MEL-28 melanoma, 73.7%; in the assay with SK-MEL-2 melanoma it was 36.8%; in the assay with EKVX NSCLC it was 40.6%. The growth was 17.1% in the assay with SN12C renal; 41.7% with UO-31 renal; 69% in the assay on TK-10 renal; -8.18% (active) with A498 renal; -21.5% (active) with HL-60(TB) leukemia; 1.98% (active) with CCRF-CEM leukemia.
On to `O=[N+]([O-])c1cc([N+](=O)[O-])c(Nn2c3ccccc3c3ccccc32)c([N+](=O)[O-])c1`, for which the growth in the assay with HCT-15 colon is 2.82% (active); in the assay with HT29 colon, -4.7% (active); in the assay on SNB-75 CNS, -19.7% (active); in the assay on SNB-19 CNS it was 25.8%; in the assay on U251 CNS, 8.04% (active); with PC-3 prostate, -10.5% (active). Further, the growth was -75.9% (active) in the assay on SK-MEL-5 melanoma; -16.7% (active) with UACC-62 melanoma; 7.47% (active) with LOX IMVI melanoma; 11.9% in the assay on SK-MEL-28 melanoma; -50.4% (active) in the assay on SK-MEL-2 melanoma; 6.19% (active) in the assay with EKVX NSCLC. The growth was 5.01% (active) in the assay on SN12C renal; -3.91% (active) in the assay on UO-31 renal; 0.75% (active) with TK-10 renal; -43.2% (active) in the assay on A498 renal; -30.3% (active) in the assay with HL-60(TB) leukemia; -0.784% (active) with CCRF-CEM leukemia.
For `C[C@]12CCc3nc(Nc4ccccc4F)sc3C1=CC[C@@H]1[C@@H]2CC[C@]2(C)C(=O)CC[C@@H]12`, the growth with HCT-15 colon was 29.3%; in the assay on HT29 colon it was 19.1%; with SNB-75 CNS, 87.3%; in the assay with SNB-19 CNS, 85.1%; in the assay on U251 CNS, 54.3%; in the assay on PC-3 prostate, 54.9%. Also, the growth with SK-MEL-5 melanoma was 81.9%; in the assay with UACC-62 melanoma, 85.8%; in the assay on LOX IMVI melanoma, 14.5%; in the assay with SK-MEL-28 melanoma it was 77%; in the assay with SK-MEL-2 melanoma, 92.8%; with EKVX NSCLC, 94.4%. In addition, the growth is 69.5% with SN12C renal; 64.8% in the assay with UO-31 renal; 35.7% in the assay with TK-10 renal; 65.4% in the assay on CAKI-1 renal; 90.6% in the assay on A498 renal; 34.2% with HL-60(TB) leukemia. In addition, in the assay with CCRF-CEM leukemia, the growth is 26.6%.
`CCOP(=O)(Cc1ccc(C#N)cc1)OCC`: the growth in the assay with HCT-15 colon is 108%; in the assay with HT29 colon, 92.2%; in the assay with SNB-75 CNS, 106%; in the assay on SNB-19 CNS it was 97.3%; with U251 CNS, 95.6%; with PC-3 prostate, 84.7%. The growth with SK-MEL-5 melanoma is 104%; in the assay on UACC-62 melanoma, 94.1%; with LOX IMVI melanoma it was 98.3%; with SK-MEL-28 melanoma, 107%; in the assay with SK-MEL-2 melanoma it was 92.3%; in the assay on EKVX NSCLC it was 105%. Moreover, the growth in the assay on SN12C renal was 97%; in the assay with UO-31 renal, 99.2%; with TK-10 renal, 93.4%; in the assay on ACHN renal, 110%; in the assay on A498 renal, 98%; in the assay on CCRF-CEM leukemia, 99.3%.
Take `CCOC(=O)[C@@H](C)C[C@H](Cc1ccccc1)NC(=O)c1csc([C@@H](C[C@H](C(C)C)N(C)C(=O)[C@@H](NC(=O)[C@H]2CCCCN2C)C(C)(C)CC)OC(C)=O)n1`: the growth in the assay on HCT-15 colon was 8.77% (active); with HT29 colon, -4.94% (active); with SNB-75 CNS, -5.95% (active); in the assay with SNB-19 CNS, 17.6%; in the assay on U251 CNS, 9.55% (active); with PC-3 prostate, 24.1%. Besides, the growth in the assay with SK-MEL-5 melanoma was -15.3% (active); with UACC-62 melanoma it was 33.1%; in the assay on LOX IMVI melanoma, 14.3%; with SK-MEL-28 melanoma it was 38.6%; in the assay with SK-MEL-2 melanoma, 2.19% (active); in the assay with EKVX NSCLC, 37.4%. In addition, the growth in the assay with SN12C renal is 9.13% (active); with UO-31 renal, 7.43% (active); in the assay on TK-10 renal, 29.3%; in the assay on CAKI-1 renal it was 19.8%; in the assay with HL-60(TB) leukemia it was -33.4% (active).

Source of the values: PubChem BioAssay (NCI).
